Source: PubChem BioAssay (EPA / NIEHS)
Inconclusive results are not listed. The source made the active and inactive calls. How the source made its calls, unless noted: active means hit-call score of the fitted dose curve at least 0.9, where 1 is the maximum; inconclusive means response in the unintended direction; inactive means score below 0.9.

Tests used:
[1] = ATG_TAL_CIS: Attagene CIS-FACTORIAL HepG2 Assay for human TAL Basal Promoter (AID 2282966; active means hit-call score of the fitted dose curve at least 0.9, where 1 is the maximum; inactive means score below 0.9;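 further: background control endpoint measuring basal TAL promoter reporter mRNA not a specific factor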); settings: HepG2 Attagene cis-factorial TAL promoter reporter; actives raise or lower the signal
Summary of the method: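 HepG2 cells were transiently transfected with promoter-driven multiplexed reporter units and dosed for 24 h. Reporter mRNA was measured by RT-PCR with capillary electrophoresis fluorescence; bidirectional fits used DMSO as baseline, serving as a background control.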

[2] = ATG_TGFb_CIS: Attagene CIS-FACTORIAL HepG2 Assay for human Transforming Growth Factor (TGF) (AID 2282967; active means hit-call score of the fitted dose curve at least 0.9, where 1 is the maximum; inactive means score below 0.9); settings: HepG2 Attagene CIS TGFb reporter, mRNA transcription; actives raise or lower the signal
Summary of the method: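 Transient MRTU transfection of HepG2 (FuGene 6). Dose 24 h. TriZol RNA, oligo(dT) RT, PCR, 6-FAM primer extension, HpaI cut, CE. Bidirectional fit, DMSO = baseline.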

[3] = molecular target: X-box-binding protein 1 (Homo sapiens) (UniProt P17861); assay: ATG_Xbp1_CIS: Attagene CIS-FACTORIAL HepG2 Assay for human X-box Binding Protein 1 (XBP1) (AID 2282972; active means hit-call score of the fitted dose curve at least 0.9, where 1 is the maximum; inactive means score below 0.9); settings: HepG2 XBP1 cis-element reporter, Attagene multiplex; actives raise or lower the signal
Chain of X-box-binding protein 1 (Homo sapiens) (P17861 whole entry, looked up): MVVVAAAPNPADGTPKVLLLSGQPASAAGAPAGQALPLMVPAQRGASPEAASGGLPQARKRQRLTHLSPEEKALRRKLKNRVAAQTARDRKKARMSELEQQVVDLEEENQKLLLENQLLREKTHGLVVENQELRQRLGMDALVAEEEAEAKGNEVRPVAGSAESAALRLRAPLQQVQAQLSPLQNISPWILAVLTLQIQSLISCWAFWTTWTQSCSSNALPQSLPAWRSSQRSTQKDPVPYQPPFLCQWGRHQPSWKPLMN
Summary of the method: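 HepG2 cells transiently transfected with multiple cis-element reporter units report endogenous TF activity; 24 h exposure, then reporter mRNA measured by RT-PCR, 6-FAM labelling, HpaI digestion and capillary electrophoresis. Bidirectional fitting versus DMSO.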

[4] = ATG_M_06_TRANS: Attagene TRANS-FACTORIAL HepG2 Assay for M06 Transcription Factor (Internal Marker) (AID 2282983); settings: HepG2 Attagene TRANS M06 internal marker reporter;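 further: reporter transcript level by RT-PCR then capillary electrophoresis fluorescence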
Summary of the method: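 HepG2 cells transiently transfected with multiplexed GAL4-UAS reporter transcription units; after 24 h compound exposure, reporter mRNA measured by RT-PCR, FAM-labelled primer extension, HpaI digestion and capillary electrophoresis. Gain-of-signal fitted versus DMSO baseline; background control readout.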

[5] = ATG_M_32_TRANS: Attagene TRANS-FACTORIAL HepG2 Assay for M32 Transcription Factor (Internal Marker) (AID 2282984); settings: HepG2 Attagene TRANS M32 internal marker reporter
Summary of the method: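 HepG2 cells transiently transfected with GAL4-UAS reporter units, dosed for 24 hours. Reporter mRNA quantified by RT-PCR, 6-FAM labelling, HpaI digestion and capillary electrophoresis; internal-marker signal fitted upward relative to DMSO.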

[6] = molecular target: Nuclear receptor subfamily 4 group A member 2 (Homo sapiens) (UniProt P43354); assay: ATG_NURR1_TRANS: Attagene TRANS-FACTORIAL HepG2 Assay for human Nuclear Receptor Related Protein 1 (NURR1) (AID 2282985); settings: HepG2 Attagene TRANS reporter, mRNA readout
Chain of Nuclear receptor subfamily 4 group A member 2 (Homo sapiens) (P43354 whole entry, looked up, the tested form may be a part): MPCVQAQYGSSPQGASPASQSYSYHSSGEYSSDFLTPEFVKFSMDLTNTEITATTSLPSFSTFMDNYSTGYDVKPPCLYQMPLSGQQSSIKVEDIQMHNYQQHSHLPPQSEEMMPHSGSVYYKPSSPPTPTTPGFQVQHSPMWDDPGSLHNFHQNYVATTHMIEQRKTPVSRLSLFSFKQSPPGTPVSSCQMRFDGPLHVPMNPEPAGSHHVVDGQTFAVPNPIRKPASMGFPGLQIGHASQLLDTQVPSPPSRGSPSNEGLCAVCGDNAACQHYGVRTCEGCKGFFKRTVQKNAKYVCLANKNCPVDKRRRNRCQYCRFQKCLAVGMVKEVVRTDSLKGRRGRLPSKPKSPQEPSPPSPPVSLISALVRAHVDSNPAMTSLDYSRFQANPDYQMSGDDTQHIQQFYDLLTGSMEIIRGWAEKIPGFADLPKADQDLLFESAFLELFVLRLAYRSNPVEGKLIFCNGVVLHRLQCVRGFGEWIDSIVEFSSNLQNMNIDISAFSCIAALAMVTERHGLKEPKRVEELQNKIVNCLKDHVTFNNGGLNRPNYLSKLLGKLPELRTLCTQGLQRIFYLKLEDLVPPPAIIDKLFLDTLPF
Summary of the method: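 HepG2 cells transiently transfected with NURR1-Gal4 chimera and GAL4-UAS reporter units; after 24 hr compound exposure, reporter mRNA quantified by RT-PCR and capillary electrophoresis; gain of signal fitted against DMSO.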

[7] = molecular target: Transcriptional activator Myb (Homo sapiens) (UniProt P10242); assay: ATG_Myb_CIS: Attagene CIS-FACTORIAL HepG2 Assay for human Myeloblastosis (Myb) Proto-Oncogene Transcription Factor (AID 2282986; active means hit-call score of the fitted dose curve at least 0.9, where 1 is the maximum; inactive means score below 0.9); settings: HepG2 Attagene CIS-FACTORIAL Myb reporter transcription; actives raise or lower the signal
Chain of Transcriptional activator Myb (Homo sapiens) (P10242 whole entry, looked up): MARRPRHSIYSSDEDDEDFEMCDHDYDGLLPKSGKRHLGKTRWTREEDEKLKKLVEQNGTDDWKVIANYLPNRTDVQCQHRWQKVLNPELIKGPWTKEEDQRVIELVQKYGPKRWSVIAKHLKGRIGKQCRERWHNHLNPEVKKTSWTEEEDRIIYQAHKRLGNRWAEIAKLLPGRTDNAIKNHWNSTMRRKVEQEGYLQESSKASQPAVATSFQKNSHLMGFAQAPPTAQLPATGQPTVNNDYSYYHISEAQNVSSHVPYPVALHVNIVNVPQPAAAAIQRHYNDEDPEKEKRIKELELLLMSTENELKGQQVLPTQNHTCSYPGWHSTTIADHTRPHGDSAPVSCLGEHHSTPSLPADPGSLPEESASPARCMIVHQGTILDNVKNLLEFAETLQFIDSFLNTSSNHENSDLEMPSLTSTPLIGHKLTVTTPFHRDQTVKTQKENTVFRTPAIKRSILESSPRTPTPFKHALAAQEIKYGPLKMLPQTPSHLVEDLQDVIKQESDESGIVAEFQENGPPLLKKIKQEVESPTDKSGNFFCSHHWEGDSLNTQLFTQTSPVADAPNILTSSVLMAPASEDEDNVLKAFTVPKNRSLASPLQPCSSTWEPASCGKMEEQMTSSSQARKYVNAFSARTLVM
Summary of the method: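 After 24 h of compound dosing, total RNA from transfected HepG2 cells is reverse-transcribed and the reporter sequences amplified, labeled and separated by capillary electrophoresis. Values come from bidirectional fitting against DMSO.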

[8] = molecular target: Nuclear receptor subfamily 1 group I member 3 (Homo sapiens) (UniProt Q14994); assay: ATG_CAR_TRANS: Attagene TRANS-FACTORIAL HepG2 Assay for human Constitutive Androstane Receptor (CAR) (AID 2282969); settings: HepG2 Attagene TRANS-FACTORIAL CAR reporter;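 further: activators raise reporter mRNA above DMSO so AC50 marks induction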
Chain of Nuclear receptor subfamily 1 group I member 3 (Homo sapiens) (Q14994 whole entry, looked up, the tested form may be a part): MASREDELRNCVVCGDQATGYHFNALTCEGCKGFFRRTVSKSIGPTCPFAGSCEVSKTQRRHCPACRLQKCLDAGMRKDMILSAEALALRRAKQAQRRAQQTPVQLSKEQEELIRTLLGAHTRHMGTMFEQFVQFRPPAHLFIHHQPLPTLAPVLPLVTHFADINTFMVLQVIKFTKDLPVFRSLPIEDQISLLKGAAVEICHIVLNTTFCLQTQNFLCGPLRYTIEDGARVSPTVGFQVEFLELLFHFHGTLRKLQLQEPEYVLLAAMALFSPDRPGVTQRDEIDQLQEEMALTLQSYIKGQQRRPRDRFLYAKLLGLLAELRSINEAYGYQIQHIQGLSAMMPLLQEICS
Summary of the method: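 HepG2 cells transiently transfected with GAL4-UAS reporter units; TRANS format reads activity of exogenous chimeric NR-Gal4 protein. After 24 h dosing, reporter mRNA quantified by RT-PCR, 6-FAM labelling and capillary electrophoresis; gain of signal fitted against DMSO.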

[9] = molecular target: Steroid hormone receptor ERR1 (Homo sapiens) (UniProt P11474); assay: ATG_ERRa_TRANS: Attagene TRANS-FACTORIAL HepG2 Assay for human Estrogen-Related Receptor alpha (ERRa) (AID 2282971); settings: HepG2 Attagene TRANS reporter, ERRa transactivation
Chain of Steroid hormone receptor ERR1 (Homo sapiens) (P11474 whole entry, looked up, the tested form may be a part): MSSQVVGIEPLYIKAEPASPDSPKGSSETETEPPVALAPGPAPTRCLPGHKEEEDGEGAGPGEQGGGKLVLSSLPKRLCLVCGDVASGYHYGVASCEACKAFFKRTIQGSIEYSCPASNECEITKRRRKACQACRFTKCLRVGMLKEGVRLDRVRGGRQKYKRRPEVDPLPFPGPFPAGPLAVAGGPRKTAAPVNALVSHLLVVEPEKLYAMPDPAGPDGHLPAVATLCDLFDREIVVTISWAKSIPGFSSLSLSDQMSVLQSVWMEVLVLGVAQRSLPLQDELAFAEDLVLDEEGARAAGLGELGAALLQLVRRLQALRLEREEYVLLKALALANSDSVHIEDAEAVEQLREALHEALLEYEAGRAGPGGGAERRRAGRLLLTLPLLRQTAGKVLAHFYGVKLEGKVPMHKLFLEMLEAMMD
Summary of the method: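 HepG2 cells transiently transfected with multiplexed GAL4-UAS reporter units reading chimeric ERRa-Gal4 activity; 24 h compound exposure. Reporter mRNA measured by RT-PCR, 6-FAM labelling, HpaI digest and capillary electrophoresis; gain of signal fitted versus DMSO baseline.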

[10] = molecular target: Estrogen-related receptor gamma (Homo sapiens) (UniProt P62508); assay: ATG_ERRg_TRANS: Attagene TRANS-FACTORIAL HepG2 Assay for human Estrogen-Related Receptor gamma (ERRg) (AID 2282977); settings: HepG2 Attagene TRANS reporter, ERRg transactivation;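 further: hits increase reporter signal over DMSO so potencies reflect activators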
Chain of Estrogen-related receptor gamma (Homo sapiens) (P62508 whole entry, looked up, the tested form may be a part): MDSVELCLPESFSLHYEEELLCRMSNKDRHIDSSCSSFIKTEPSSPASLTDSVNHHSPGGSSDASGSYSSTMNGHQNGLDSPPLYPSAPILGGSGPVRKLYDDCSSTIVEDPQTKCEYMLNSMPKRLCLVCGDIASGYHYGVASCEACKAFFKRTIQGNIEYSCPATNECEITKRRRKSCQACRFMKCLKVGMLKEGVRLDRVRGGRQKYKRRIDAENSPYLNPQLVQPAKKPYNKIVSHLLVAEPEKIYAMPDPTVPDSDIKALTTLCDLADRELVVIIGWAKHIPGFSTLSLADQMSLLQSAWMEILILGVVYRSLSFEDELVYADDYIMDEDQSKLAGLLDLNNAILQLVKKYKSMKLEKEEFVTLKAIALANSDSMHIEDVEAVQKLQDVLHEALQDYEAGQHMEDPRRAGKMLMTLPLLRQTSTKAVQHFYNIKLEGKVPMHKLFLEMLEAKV
Summary of the method: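 HepG2 cells transiently transfected with multiplexed GAL4-UAS reporter units driven by chimeric NR-Gal4 proteins; 24 h exposure. Reporter mRNA quantified by RT-PCR, fluorescent labelling, HpaI digestion and capillary electrophoresis; gain of signal vs DMSO.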

[11] = molecular target: Oxysterols receptor LXR-alpha (Homo sapiens) (UniProt Q13133); assay: ATG_LXRa_TRANS: Attagene TRANS-FACTORIAL HepG2 Assay for human Liver X Receptor alpha (LXRa) (AID 2282980); settings: HepG2 Attagene TRANS reporter, LXRa transactivation
Chain of Oxysterols receptor LXR-alpha (Homo sapiens) (Q13133 whole entry, looked up, the tested form may be a part): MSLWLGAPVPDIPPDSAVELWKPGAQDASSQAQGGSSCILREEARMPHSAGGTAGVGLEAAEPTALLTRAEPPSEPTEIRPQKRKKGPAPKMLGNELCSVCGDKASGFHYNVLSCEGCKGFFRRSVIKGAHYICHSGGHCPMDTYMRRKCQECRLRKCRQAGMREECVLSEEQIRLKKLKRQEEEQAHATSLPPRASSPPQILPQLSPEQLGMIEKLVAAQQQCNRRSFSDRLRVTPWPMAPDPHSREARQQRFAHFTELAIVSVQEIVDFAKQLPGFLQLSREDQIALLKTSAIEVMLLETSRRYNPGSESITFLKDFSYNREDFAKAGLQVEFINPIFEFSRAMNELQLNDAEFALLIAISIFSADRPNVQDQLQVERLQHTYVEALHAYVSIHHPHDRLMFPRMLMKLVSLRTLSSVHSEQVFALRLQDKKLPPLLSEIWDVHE
Summary of the method: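 HepG2 cells were transiently transfected with multiplexed reporter units driven by chimeric LXRa–GAL4 fusion proteins, then dosed for 24 h. Reporter mRNA was quantified by RT-PCR, fluorescent labelling and capillary electrophoresis; gain of signal fitted against DMSO baseline.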

[12] = ATG_VDRE_CIS: Attagene CIS-FACTORIAL HepG2 Assay for human Vitamin D Receptor Element (VDRE) (AID 2282968; active means hit-call score of the fitted dose curve at least 0.9, where 1 is the maximum; inactive means score below 0.9); settings: HepG2 VDRE cis-reporter transcription, actives raise or lower the signal
Summary of the method: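 Transiently transfected HepG2 cells carrying cis-regulated reporter transcription units were exposed for 24 h. Reporter mRNA was measured by RT-PCR with fluorescent labelling and capillary electrophoresis, and fitted in both directions against DMSO.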

[13] = ATG_Hpa5_TRANS: Attagene TRANS-FACTORIAL HepG2 Assay for human GAL4-Hpa5 Hepatocyte Transcription Factor Basal Promoter (AID 2282975); settings: HepG2 Attagene GAL4-Hpa5 transcription reporter;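 further: hits are increases in reporter mRNA over DMSO baseline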
Summary of the method: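 Basal-promoter GAL4 background control within the HepG2 trans-factorial panel of transiently transfected reporter units. Reporter mRNA is measured 24 h after dosing by RT-PCR and capillary electrophoresis, fitted for gain of signal versus DMSO.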

[14] = ATG_GAL4_TRANS: Attagene TRANS-FACTORIAL HepG2 Assay for GAL4 (Internal Marker) (AID 2282976); settings: HepG2 Attagene TRANS GAL4 internal marker reporter
Summary of the method: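 HepG2 cells transiently transfected with multiplexed GAL4-UAS reporter constructs were dosed for 24 h. Reporter mRNA was measured by RT-PCR, 6-FAM primer extension, HpaI digestion and capillary electrophoresis, and gain of signal was fitted relative to DMSO.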

[15] = molecular target: Bile acid receptor (Homo sapiens) (UniProt Q96RI1); assay: ATG_FXR_TRANS: Attagene TRANS-FACTORIAL HepG2 Assay for Farnesoid X Receptor (FXR) (AID 2282979); settings: HepG2 Attagene TRANS FXR-GAL4 reporter transcription;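 further: hits raise reporter mRNA above DMSO so AC50 marks FXR activation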
Chain of Bile acid receptor (Homo sapiens) (Q96RI1 whole entry, looked up, the tested form may be a part): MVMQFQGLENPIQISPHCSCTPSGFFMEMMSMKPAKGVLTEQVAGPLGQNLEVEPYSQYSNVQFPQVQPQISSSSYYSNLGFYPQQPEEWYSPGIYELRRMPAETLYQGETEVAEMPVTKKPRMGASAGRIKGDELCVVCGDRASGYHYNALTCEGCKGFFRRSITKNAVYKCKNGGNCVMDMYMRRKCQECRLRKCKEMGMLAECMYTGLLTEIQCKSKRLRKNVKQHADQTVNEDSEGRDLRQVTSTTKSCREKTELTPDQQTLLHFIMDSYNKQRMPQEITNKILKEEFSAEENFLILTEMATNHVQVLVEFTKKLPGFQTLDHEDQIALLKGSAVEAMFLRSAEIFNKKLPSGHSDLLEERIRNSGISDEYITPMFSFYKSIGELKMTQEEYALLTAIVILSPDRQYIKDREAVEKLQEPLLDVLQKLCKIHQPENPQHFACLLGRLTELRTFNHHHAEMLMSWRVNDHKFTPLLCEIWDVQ
Summary of the method: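 HepG2 cells transiently transfected with reporter constructs in which a chimeric FXR-GAL4 protein drives a GAL4-UAS reporter; 24 h compound exposure. Reporter mRNA measured by RT-PCR, FAM labelling, HpaI digestion and capillary electrophoresis; gain-of-signal versus DMSO.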

[16] = molecular target: Oxysterols receptor LXR-beta (Homo sapiens) (UniProt P55055); assay: ATG_LXRb_TRANS: Attagene TRANS-FACTORIAL HepG2 Assay for human Liver X Receptor beta (LXRb) (AID 2282981); settings: HepG2 Attagene TRANS GAL4-LXRb reporter, mRNA
Chain of Oxysterols receptor LXR-beta (Homo sapiens) (P55055 whole entry, looked up, the tested form may be a part): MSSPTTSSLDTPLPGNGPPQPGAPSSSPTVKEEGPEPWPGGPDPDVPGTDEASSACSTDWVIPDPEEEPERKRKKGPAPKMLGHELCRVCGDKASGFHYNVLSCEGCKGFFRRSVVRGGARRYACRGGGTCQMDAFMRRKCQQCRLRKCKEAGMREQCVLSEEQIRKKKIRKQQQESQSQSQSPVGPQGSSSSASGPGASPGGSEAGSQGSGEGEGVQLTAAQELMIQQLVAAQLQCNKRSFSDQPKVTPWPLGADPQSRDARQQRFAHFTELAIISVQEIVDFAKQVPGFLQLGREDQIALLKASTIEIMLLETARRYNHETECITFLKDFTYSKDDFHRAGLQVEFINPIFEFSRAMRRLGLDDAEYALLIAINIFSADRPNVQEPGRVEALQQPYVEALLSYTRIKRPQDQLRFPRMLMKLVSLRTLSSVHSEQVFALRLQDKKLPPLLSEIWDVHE
Summary of the method: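 HepG2 cells transiently transfected with GAL4-UAS reporter units for chimeric NR-Gal4 proteins, dosed for 24 h. Reporter transcripts measured by RT-PCR and capillary electrophoresis; gain-of-signal fitting relative to DMSO.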

[17] = molecular target: Glucocorticoid receptor (Homo sapiens) (UniProt P04150); assay: ATG_GR_TRANS: Attagene TRANS-FACTORIAL HepG2 Assay for human Glucocorticoid Receptor (GR) (AID 2282978); settings: HepG2 Attagene TRANS GR reporter, mRNA transcription;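 further: activators score as hits since higher reporter transcript over DMSO is fitted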
Chain of Glucocorticoid receptor (Homo sapiens) (P04150 whole entry, looked up): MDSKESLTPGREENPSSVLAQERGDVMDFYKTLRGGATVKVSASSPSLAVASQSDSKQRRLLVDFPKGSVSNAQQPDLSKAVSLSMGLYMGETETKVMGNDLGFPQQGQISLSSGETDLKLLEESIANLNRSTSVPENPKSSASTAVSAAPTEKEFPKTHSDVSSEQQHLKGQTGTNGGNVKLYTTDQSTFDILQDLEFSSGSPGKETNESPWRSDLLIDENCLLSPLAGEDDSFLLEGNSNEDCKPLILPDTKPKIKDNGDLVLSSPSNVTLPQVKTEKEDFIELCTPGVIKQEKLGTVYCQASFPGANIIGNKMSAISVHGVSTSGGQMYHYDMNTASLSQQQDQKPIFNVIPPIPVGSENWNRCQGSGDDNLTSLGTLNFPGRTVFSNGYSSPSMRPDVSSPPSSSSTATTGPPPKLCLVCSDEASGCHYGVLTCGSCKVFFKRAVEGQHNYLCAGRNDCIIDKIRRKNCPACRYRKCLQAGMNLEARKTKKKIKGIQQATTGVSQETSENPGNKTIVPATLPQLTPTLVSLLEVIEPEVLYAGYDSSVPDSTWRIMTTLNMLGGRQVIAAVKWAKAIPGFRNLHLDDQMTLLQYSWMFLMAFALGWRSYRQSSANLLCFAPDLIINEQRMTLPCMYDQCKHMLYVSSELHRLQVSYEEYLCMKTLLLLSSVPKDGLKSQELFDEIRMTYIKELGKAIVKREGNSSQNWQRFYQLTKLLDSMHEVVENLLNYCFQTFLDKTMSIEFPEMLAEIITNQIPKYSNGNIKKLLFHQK
Summary of the method: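 After 24 h incubation with test chemical, transfected HepG2 cells were lysed for RNA; reporter cDNA was amplified, FAM-labelled, HpaI-digested and sized on a capillary analyser. Signal gain relative to DMSO was scored.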

Measured: AC50

CCOP(=O)(OCC)Oc1cc(C)nc(C(C)C)n1
inactive: [1] | [2] | [3] | [4] | [5] | [6] | [7]

C=C(C)[C@H]1Cc2c(ccc3c2O[C@@H]2COc4cc(OC)c(OC)cc4[C@@H]2C3=O)O1
active: [3] 0.0204 µM
inactive: [1] | [2] | [8] | [9] | [10] | [11] | [4] | [7]

CCCOCC(=Nc1ccc(Cl)cc1C(F)(F)F)n1ccnc1
not listed: [6] | [8] | [9] | [10] | [11] | [17]
inactive: all other assays above

CC(C)=CC1C(C(=O)OCN2C(=O)C3=C(CCCC3)C2=O)C1(C)C (centres undefined)
active: [12] 31.7 µM | [3] 50 µM | [7] 50 µM
not listed: [4] | [8] | [9] | [14] | [15]
inactive: all other assays above

O=c1ccc(=O)[nH][nH]1
not listed: [8] | [10] | [14] | [15] | [16] | [17]
inactive: all other assays above

CC(C)[C@H](C(=O)O[C@H](C#N)c1cccc(Oc2ccccc2)c1)c1ccc(Cl)cc1
inactive: [1] | [2] | [8] | [3] | [13] | [7]

Cc1nn(-c2cc(NS(C)(=O)=O)c(Cl)cc2Cl)c(=O)n1C(F)F
active: [12] 30.8 µM
inactive: [1] | [2] | [9] | [3] | [10] | [11] | [7]

CN1COCN(Cc2cnc(Cl)s2)C1=N[N+](=O)[O-]
not listed: [6] | [8] | [9] | [10] | [13] | [14]
inactive: all other assays above

CCCCOC(=O)c1ccccc1C(=O)O
inactive: [1] | [2] | [8] | [3] | [11] | [16] | [5] | [7]

CCNc1nc(Cl)nc(NC(C)(C)C#N)n1
not listed: [4] | [9] | [10] | [12] | [14] | [15]
inactive: all other assays above
